Source: PubChem BioAssay (EPA / NIEHS)
“And” between values parts separate entries of the source, which are not always exact repeats. Equal values may be shown once. Records with an inconclusive call do not appear. Some structures have more than one record in an assay (separate samples or runs), and their calls can disagree. The source made the active and inactive calls. The calls were made as follows: active = hit-call score of the fitted dose curve at least 0.9, where 1 is the maximum; inconclusive = response in the unintended direction; inactive = score below 0.9.

Key:
[1] = TOX21_p53_BLA_p2_viability: Viability Assessment in the Tox21 HCT-116 p53 Agonism Beta-lactamase Assay, Phase 2 (AID 2283591);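 also: compound exposure lasted 16 h at 37 °C; actives lower the ATP signal meaning cytotoxicity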
Summary of the method: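 HCT116 p53-bla cells, 4000/well, dosed after 5 h plating (217-fold dilution of DMSO stocks) and incubated 16 h at 37C. Viability taken as cellular ATP by CellTiter-Glo luminescence after 30 min RT; signal loss marks cytotoxicity.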

[2] = biological target: Cellular tumor antigen p53 (Homo sapiens) (UniProt P04637); experiment: TOX21_p53_BLA_p2_ratio: Tox21 HCT-116 p53 Agonism Beta-lactamase Assay, Ratio, Phase 2 (AID 2283592)
Summary of the method: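 Ratio endpoint: beta-lactamase cleavage of CCF4-AM, blue (460 nm) over green (530 nm). HCT116 reporter line; 16 h treatment, 37C; substrate 2 h RT.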

[3] = TOX21_p53_BLA_p3_viability: Viability Assessment in the Tox21 HCT-116 p53 Agonism Beta-lactamase Assay, Phase 3 (AID 2283593);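 also: cells exposed to compound for 16 h before reading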
Summary of the method: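 HCT116 cells, 4000/well, dosed 5 h after plating by pin transfer (217-fold dilution from DMSO stock) and incubated 16 h at 37C, 5% CO2. Viability read as ATP luminescence with CellTiter-Glo after 30 min at room temperature.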

[4] = biological target: Cellular tumor antigen p53 (Homo sapiens) (UniProt P04637); experiment: TOX21_p53_BLA_p3_ratio: Tox21 HCT-116 p53 Agonism Beta-lactamase Assay, Ratio, Phase 3 (AID 2283596)
Summary of the method: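 Cells were seeded at 4000/well, rested 5 h at 37C, then dosed with DMSO compound solutions (217-fold dilution) for 16 h. CCF4-AM substrate was loaded for 2 h at room temperature, and the 460/530 nm emission ratio was fitted for gain of signal versus DMSO.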

[5] = TOX21_p53_BLA_p4_viability: Viability Assessment in the Tox21 HCT-116 p53 Agonism Beta-lactamase Assay, Phase 4 (AID 2283597);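 also: hits lower the luminescence signal meaning cytotoxicity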
Summary of the method: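 Cytotoxicity was inferred from loss of CellTiter-Glo luminescence. HCT116 cells had been dosed with compounds after 5 h plating, incubated 16 h at 37C and 5% CO2, and exposed to the CCF4-AM substrate for 2 h.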

[6] = biological target: Cellular tumor antigen p53 (Homo sapiens) (UniProt P04637); experiment: TOX21_p53_BLA_p5_ratio: Tox21 HCT-116 p53 Agonism Beta-lactamase Assay, Ratio, Phase 5 (AID 2283599)
Summary of the method: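 HCT-116 p53-bla cells (4000/well) plated 5 h, dosed with compound (217-fold DMSO dilution) for 16 h at 37 C; CCF4-AM substrate 2 h at room temperature. Activity is the 460/530 nm emission ratio (405 nm excitation), fitted in gain-of-signal direction versus DMSO.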

[7] = TOX21_p53_BLA_p5_viability: Viability Assessment in the Tox21 HCT-116 p53 Agonism Beta-lactamase Assay, Phase 5 (AID 2283600)
Summary of the method: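 Luciferase-coupled ATP quantitation of cells treated for 16 h (37C, 5% CO2) with test chemicals delivered in DMSO via a 217-fold dilution; 4000 cells/well; reagent incubated 30 min at room temperature before luminescence reading.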

[8] = Tanguay_ZF_120hpf_MORT_legacy: (Legacy) Oregon State University Tanguay Lab 120 Hour Post-fertilization zebrafish Assay for Mortality (AID 2283633)
Summary of the method: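 Dechorionated Tropical 5D wild-type zebrafish embryos, one per well from 6 hpf, were statically exposed at 28C in the dark until 120 hpf (0.64% DMSO final). Mortality was scored as present/absent by brightfield microscopy, fitted positively versus DMSO.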

[9] = Tanguay_ZF_120hpf_SNOU_legacy: (Legacy) Oregon State University Tanguay Lab 120 Hour Post-fertilization zebrafish Assay for Snout Malformation (AID 2283637)
Summary of the method: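 Binary brightfield scoring of snout malformation at 120 hpf. Dechorionated 5D wild-type embryos, one per well, static exposure from 6 hpf at 28C, sealed and dark; final DMSO 0.64% (vol/vol), DMSO as baseline; 5uM trimethyltin chloride positive control.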

[10] = Tanguay_ZF_120hpf_PE_legacy: (Legacy) Oregon State University Tanguay Lab 120 Hour Post-fertilization zebrafish Assay for Pericardial Edema (AID 2283640);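 as to AC50: potency for increased incidence of pericardial edema versus DMSO baseline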
Summary of the method: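 Tropical 5D wild-type zebrafish embryos were exposed statically to 120 hpf at 28C, sealed and foil-covered, in 0.64% DMSO final. Pericardial edema was scored present/absent by brightfield microscopy; dead embryos were not scored.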

[11] = Tanguay_ZF_120hpf_BRAI_legacy: (Legacy) Oregon State University Tanguay Lab 120 Hour Post-fertilization zebrafish Assay for Brain Malformation (AID 2283641)
Summary of the method: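 Tropical 5D wild-type zebrafish embryos were exposed statically in sealed, foil-covered plates at 28C until 120 hpf, with 0.64% (vol/vol) final DMSO. Brain malformation was scored present/absent by brightfield microscopy, relative to DMSO baseline.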

[12] = Tanguay_ZF_120hpf_SOMI_legacy: (Legacy) Oregon State University Tanguay Lab 120 Hour Post-fertilization zebrafish Assay for Somite Malformation (AID 2283647)
Summary of the method: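 Tropical 5D wild-type zebrafish embryos, dechorionated with pronase at 4 hpf, were placed singly at 6 hpf and statically exposed until 120 hpf at 28C in 0.64% DMSO. Somite malformation was scored present/absent by brightfield microscopy versus DMSO.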

[13] = Tanguay_ZF_120hpf_PFIN_legacy: (Legacy) Oregon State University Tanguay Lab 120 Hour Post-fertilization zebrafish Assay for Pectoral Fin Malformation (AID 2283648);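 also: each larva judged yes or no for fin defect by brightfield with dead larvae skipped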
Summary of the method: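 Binary pectoral fin malformation call at 120 hpf by brightfield microscopy; 5D wild-type zebrafish, chorion removed at 4 hpf, one embryo per well from 6 hpf, static exposure at 28C; DMSO (0.64% final) as baseline.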

[14] = Tanguay_ZF_120hpf_CFIN_legacy: (Legacy) Oregon State University Tanguay Lab 120 Hour Post-fertilization zebrafish Assay for Caudal Fin Malformation (AID 2283649)
Summary of the method: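 Tropical 5D wild-type embryos, dechorionated with pronase at 4 hpf, were placed singly in wells at 6 hpf and statically exposed to compound at 28C until 120 hpf (0.64% DMSO). Caudal fin malformation was scored present/absent by brightfield microscopy.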

[15] = Tanguay_ZF_120hpf_AXIS_legacy: (Legacy) Oregon State University Tanguay Lab 120 Hour Post-fertilization zebrafish Assay for Body Axis Malformation (AID 2283635);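 as to AC50: potency for an increased fraction of larvae scored with body axis malformation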
Summary of the method: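 Tropical 5D wild-type zebrafish embryos, dechorionated with pronase at 4 hpf, were placed singly in wells at 6 hpf and exposed statically to test chemical (0.64% DMSO final) at 28C until 120 hpf, then scored by brightfield for body axis defects.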

[16] = Tanguay_ZF_120hpf_EYE_legacy: (Legacy) Oregon State University Tanguay Lab 120 Hour Post-fertilization zebrafish Assay for Eye Malformation (AID 2283636);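 also: binary presence or absence of eye malformation scored by brightfield in 120 hpf larvae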
Summary of the method: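 5D wild-type embryos, pronase-dechorionated at 4 hpf; static exposure 6–120 hpf, 28C, dark; DMSO 0.64% final; 5uM trimethyltin chloride positive control. Binary eye-defect scoring at 120 hpf; dead embryos not scored.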

[17] = Tanguay_ZF_120hpf_JAW_legacy: (Legacy) Oregon State University Tanguay Lab 120 Hour Post-fertilization zebrafish Assay for Jaw Malformation (AID 2283638);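 as to AC50: active means more embryos with jaw malformation than DMSO controls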
Summary of the method: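 Tropical 5D wild-type embryos, dechorionated with pronase at 4 hpf, were placed singly per well at 6 hpf and statically exposed at 28C until 120 hpf (0.64% DMSO final). Jaw malformation scored as present/absent by brightfield microscopy at 120 hpf, analyzed relative to DMSO.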

[18] = Tanguay_ZF_120hpf_OTIC_legacy: (Legacy) Oregon State University Tanguay Lab 120 Hour Post-fertilization zebrafish Assay for Otic Vesicle Malformation (AID 2283639)
Summary of the method: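 Wild-type zebrafish larvae, whole-embryo exposure from early stage to 120 hpf at 28C. Binary brightfield scoring of otic vesicle morphology, fitted in the positive direction against the DMSO baseline.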

[19] = Tanguay_ZF_120hpf_PIG_legacy: (Legacy) Oregon State University Tanguay Lab 120 Hour Post-fertilization zebrafish Assay for Pigmentation Malformation (AID 2283650)
Summary of the method: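 Brightfield scoring of pigmentation malformation at 120 hpf, recorded as binary present/absent per larva. Exposure: dechorionated 5D wild-type embryos, one per well, static from 6 hpf at 28C, final DMSO 0.64% (vol/vol). Dead embryos not scored.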

[20] = biological target: Cellular tumor antigen p53 (Homo sapiens) (UniProt P04637); experiment: TOX21_p53_BLA_p4_ratio: Tox21 HCT-116 p53 Agonism Beta-lactamase Assay, Ratio, Phase 4 (AID 2283601)
Summary of the method: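 HCT-116 p53 beta-lactamase reporter cells (4000/well) preincubated 5 h, then compound (217-fold dilution of DMSO stock) for 16 h at 37C. CCF4-AM substrate added 2 h at room temperature; 460/530 nm emission ratio fitted upward versus DMSO.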

Measured: AC50

Sequence of Cellular tumor antigen p53 (Homo sapiens) (P04637 whole entry, looked up): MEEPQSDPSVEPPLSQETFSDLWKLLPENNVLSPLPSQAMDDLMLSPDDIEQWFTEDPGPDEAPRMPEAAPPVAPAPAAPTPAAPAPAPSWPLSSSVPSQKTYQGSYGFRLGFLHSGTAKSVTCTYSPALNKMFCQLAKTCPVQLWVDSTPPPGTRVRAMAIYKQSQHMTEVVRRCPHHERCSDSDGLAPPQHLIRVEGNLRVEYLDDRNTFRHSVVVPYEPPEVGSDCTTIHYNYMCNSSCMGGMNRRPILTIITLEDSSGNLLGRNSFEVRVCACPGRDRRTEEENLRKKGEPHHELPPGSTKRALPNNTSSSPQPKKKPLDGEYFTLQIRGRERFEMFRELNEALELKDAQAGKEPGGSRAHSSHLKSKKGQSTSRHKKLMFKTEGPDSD

O=S1(=O)OCC2C(CO1)C1(Cl)C(Cl)=C(Cl)C2(Cl)C1(Cl)Cl (stereo not drawn)
inactive: [1] | [2] | [3] | [4] | [5] | [6] | [7]

CCCN(CCC)c1c([N+](=O)[O-])cc(C(C)C)cc1[N+](=O)[O-]
not listed: [6] | [15] | [16] | [17] | [18] | [19] | [20]
inactive: all other assays above

c1ccc2c(c1)Nc1ccccc1S2
not listed: [13] | [20]
inactive: all other assays above

Nc1ccc(Cl)cc1
not listed: [13] | [20]
inactive: all other assays above

Nc1ccc2ccccc2c1
active: [15] 33.4 µM | [16] 47.7 µM | [9] 33.9 µM | [17] 34.9 µM | [10] 42 µM | [11] 202 µM | [19] 46.5 µM
not listed: [3]
inactive: all other assays above

C=CC(=O)OCC(CC)(COC(=O)C=C)COC(=O)C=C
inactive: [2] | [4] | [6]
active: [1] 46.1 µM and 95.1 µM | [2] 86.6 µM | [3] 69.2 µM and 16.2 µM | [5] 75.7 µM and 97.1 µM | [7] 85.1 µM and 89.1 µM

CCCCN(CC)C(=O)SCCC
inactive: [1] | [2] | [3] | [4] | [5] | [6] | [7] | [20]

O=[N+]([O-])c1ccccc1
not listed: [19]
inactive: all other assays above

O=P(Oc1ccccc1)(Oc1ccccc1)Oc1ccccc1
inactive: all assays above

CC(C)Nc1ccc(Nc2ccccc2)cc1
inactive: [2] | [3] | [7] | [20]
active: [1] 46.1 µM and 45.9 µM and 23 µM | [2] 14.6 µM and 23.1 µM | [4] 66.1 µM and 76.4 µM and 31.5 µM | [5] 46.1 µM and 45.9 µM and 19.2 µM | [6] 66.4 µM and 78.4 µM and 24 µM | [20] 14.9 µM

CCOP(=S)(OCC)SCn1nnc2ccccc2c1=O
inactive: [1] | [2] | [3] | [4] | [5] | [6] | [7]

O=P(OCC(Br)CBr)(OCC(Br)CBr)OCC(Br)CBr (stereo not drawn)
active: [2] 80.2 µM | [4] 75.3 µM and 86.9 µM | [6] 66.9 µM and 74.7 µM
inactive: [1] | [2] | [3] | [5] | [7]

CCOP(=S)(S)OCC
inactive: [1] | [2] | [4] | [5] | [7] | [20]

CCC1(c2ccccc2)C(=O)N=C(O)NC1=O (stereo not drawn)
not listed: [3] | [6] | [7] | [20]
inactive: all other assays above

Cc1ccc2c(c1N)C(=O)c1ccccc1C2=O
inactive: [1] | [2] | [3] | [4] | [5] | [6] | [7]

CCC(C)(C)c1ccc(O)cc1
inactive: [1] | [2] | [3] | [4] | [5] | [6] | [7] | [8]
active: [15] 19 µM | [16] 22.3 µM | [9] 52.7 µM | [17] 14.7 µM | [18] 48.4 µM | [10] 44.5 µM | [11] 48.1 µM | [12] 36.6 µM | [13] 22.2 µM | [14] 48.8 µM | [19] 47.4 µM
